Pf growth 48h: Primary qHTS for delayed death inhibitors of the malarial parasite plastid, 48 hour incubation; Potency, µM (doses to about 28.7 µM), inactives show at the highest dose activity change, negative = inhibition, hits mostly inhibitors; P. falciparum luciferase growth in erythrocytes, 48 h; 310,000 compounds, 5.9% hits; note: potency is the fitted concentration of half-maximal effect; % is set by controls: 0 for no effect and ±100 for the full control effect
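First compound was added to culture medium, then infected red cells at 0.1% parasitemia and 2% hematocrit (final). After incubation at 37 C under 5% CO2, luciferase detection reagent was dispensed and light output recorded.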
Shiga inhibitor: A qHTS for Small Molecule Inhibitors of Shiga Toxin; Vero cells, Shiga toxin protein synthesis inhibition reporter; 290,000 compounds, 9.2% hits; inhibition, % at 38.7 µM; in the data active = inhibition mostly above about 28%, no sharp cut-off; inactive = mostly below about 43%; note: 0% is about no effect
CHX counter: Cycloheximide Counterscreen for Small Molecule Inhibitors of Shiga Toxin; 300,000 compounds, 12% hits; AID 2314, 2010; cell reporter, cycloheximide protein synthesis inhibition counterscreen; max response, %; in the data active = max response mostly above about 13%, no sharp cut-off; inactive = mostly below about 14%; note: read at 38.3 µM for the half of the compounds with a filed dose; 0% is about no effect
Pf growth 96h: Primary qHTS for delayed death inhibitors of the malarial parasite plastid, 96 hour incubation. P. falciparum luciferase reporter growth, 96 h. AID 504834, 2011. 320,000 compounds, 6.9% hits. Potency, µM (highest dose often 28.7 µM), for the others: at the top dose activity change, negative = inhibition, most hits filed as inhibitors; note: potency is the fitted concentration of half-maximal effect; % is set by controls: 0 for no effect and ±100 for the full control effect
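Two-generation exposure (96 h) targets delayed-death phenotype. Reporter parasites carrying integrated firefly luciferase, in red cells at 2% hematocrit and 0.05% parasitemia final, kept at 37 C, 5% CO2; luminescence loss indicates inhibition.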
HCMV antiviral: qHTS Assay for inhibitors of the human cytomegalovirus (HCMV) | AID 1259415, 2018 | activity change, negative = inhibition, % at 57.5 µM | HFF cells, HCMV-luciferase reporter, 72 h; hits give low values | 410,000 compounds, 4.5% hits; in the data active = activity change below about -60%; inconclusive = no clear call, values can overlap the other calls; inactive = above about -39%; note: % is set by controls: 0 for no effect and ±100 for the full control effect
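HFF cells seeded 16 h at 37C, treated with compounds, infected with luciferase-reporter HCMV at MOI 1 PFU/cell; luciferase read at 72 h post infection, normalized to buffer-only and Salinomycin controls.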
HCV inhibitor: qHTS Assay for Inhibitors of Hepatitis C Virus (HCV); Huh7.5.1 HCVcc-Cre infection, luciferase reporter, 44 h; Potency, µM (highest dose often 41.8 µM), inactives show at the highest dose activity change, negative = inhibition, usual class: inhibitors; 340,000 compounds, 3.4% hits; AID 651820, 2012; note: potency is the fitted concentration of half-maximal effect; % is set by controls: 0 for no effect and ±100 for the full control effect
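Infectious HCVcc-Cre (~0.5 moi) was added to cells just after compound, with cells seeded 4 h earlier at 1,000 per well. Luciferase activity after 44 h culture reported infection; substrate was incubated 15 min at room temperature before reading.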
Active calls of the source: *; i = inactive; ? = inconclusive; nt = no result shown; [ ] = another dose, or the depositor's remark. In the library only some 21% were active in any assay of this set; here they are far more common. Unless noted, calls come from the whole dose curve; as a rule, active = well fitted inhibition curve with a large enough effect; inconclusive = small, poorly fitted or top-dose-only effect, or another doubt; inactive = no such curve, though single readings can be large or run the other way.

SMILES	Pf growth 48h	Shiga inhibitor	CHX counter	Pf growth 96h	HCMV antiviral	HCV inhibitor
CC(=Nc1cccc(O)c1)c1sc2ccccc2c1O	-37%	111*	55*	51%	122	10%
COCC(=O)Nc1ncc(S(=O)(=O)c2ccc([N+](=O)[O-])cc2)s1	7%	-17	13	24%	-39	6%
Cc1cc(C)c(Cn2c(=O)n(Cc3ccccc3)c(=O)c3c(C)c(C)sc32)c(C)c1	nt	nt	nt	nt	-5	nt
CC(C)COc1ccc(C(=O)Nc2nnc(S(=O)(=O)N(C)Cc3ccco3)s2)cc1	nt	nt	nt	nt	166	nt
O=C(c1cc2c(s1)CCCC2)n1cccn1	18%	9	18*	37%	55	4%
COc1ccc(OC)c(Cc2nnc(CCC(=O)NCc3nc4ccccc4s3)o2)c1	0%	32	16	7.4µM*	22	-5%
CCOc1ccc(Cn2nnc(C(=O)Nc3cccc(SC)c3)c2N)cc1	nt	nt	nt	nt	26	nt
CCc1ncc(/C=C2\C(=O)Nc3ccccc32)[nH]1	35%	29	26*	70%	-13	?
Cc1ccc(-n2c(=O)[nH]c3sc4c(c3c2=O)CCNC4)cc1C	nt	nt	nt	nt	1	nt
CCOC(=O)C1C(=O)CC(C)(O)C(C(=O)OCC)C1c1ccc([N+](=O)[O-])cc1 (stereo not drawn)	-23%	-5	-2	?	-35	10%
CCOc1ccc(CCNC(=O)C2Cc3ccccc3N2C(=O)CC)cc1 (stereo not drawn)	nt	nt	nt	nt	4	nt
Cc1ccc(C(=O)NCCNc2ccc(Cl)cc2[N+](=O)[O-])o1	?	13	-2	?	-28	?
N=c1ccn2c(n1)O[C@H]1[C@H](O)[C@@H](CO)O[C@H]12	1%[0.00184 µM]	0	-1	1%	-96*	-10%
S=C(NCCc1c[nH]c2ccccc12)NC1CCCC1	17%	37	23*	?	-2	12%
CCOC(=O)c1c(NC(=O)CCN2CCOCC2)sc(C)c1-c1ccccc1	?	-13	2	19%	-30	25µM*
Cc1ccccc1CSc1nnc(-c2ccccn2)n1C	47%	90*	26*	83%	-17	-4%
c1ccc(COc2ccc(OCCCn3cncn3)cc2)cc1	349%	61*	35*	2%	-9	7%
COc1ccc(C(NC(=O)c2cc(OC)ccc2OC)c2ccccc2)cc1 (stereo not drawn)	?	-2	-2	?	39	?
O=C1N=C2SCCN2C(=O)C1Cc1ccc(Cl)cc1 (stereo not drawn)	-7%	nt	nt	-9%	nt	nt
CNS(=O)(=O)c1ccc2c(c1)C(=O)c1cc(S(=O)(=O)NC)ccc1CC2	nt	nt	nt	nt	29	nt
Cc1c(Cl)cccc1NC(=S)NCCc1ccccn1	-5%	-14	0	?	-69*	-9%
Cn1c(=N)c(S(=O)(=O)c2ccccc2)cc2c(=O)n3ccccc3nc21	?	-13	-2	-14%	-39	?
Nc1nonc1C(=O)NCCNCc1cc(Br)ccc1OCc1ccc(F)cc1	?	-24	-3	1%	-21	?
CN(Cc1cccc(C(F)(F)F)c1)Cc1nc(-c2cnccn2)no1	19%	21	10	7.4µM*	-1	-7%
CC(=O)c1ccc(Sc2ccc(C(C)=O)cc2)cc1	47%	40*	37*	?	23	4%
SMILES	Pf growth 48h	Shiga inhibitor	CHX counter	Pf growth 96h	HCMV antiviral	HCV inhibitor
CCOc1cc(-c2nnc(SCC(=O)Nc3ccc(F)c(F)c3)nc2-c2ccc(OC)c(OCC)c2)ccc1OC	nt	nt	nt	nt	8	nt
CCCc1ncc(CN2CCC(C(=O)Nc3cccc(-c4cscn4)c3)CC2)cn1	-23%	-6	3	-19%	-25	11µM*
Cc1cc(C)n(C(=O)CCC(=O)NCc2ccccc2)n1	-6%	-5	-4	8%	10	16%
Cc1ccccc1C(=O)Nc1ccnn1C1CCN(C2CCSCC2)CC1	-9%	-3	-11	25%	1	-17%
COc1ccc(S(=O)(=O)N2CC(C)OC(C)C2)cc1C(=O)N1CCCCC1 (stereo not drawn)	-12%	-6	-1	-18%	23	17%
COc1cccc(CN(C)C(=O)CCN(c2ccccc2)S(=O)(=O)c2ccc(C)cc2)c1OC	?	nt	nt	?	-32	11µM*
COc1ccc(NC(=O)Cc2ccc(Cl)cc2)cc1S(=O)(=O)N1CCCCC1	?	nt	nt	10µM*	?	14µM*
Nc1[nH]c(=O)nc2snnc12	nt	nt	nt	nt	64	8%
COC(=O)[C@@]1(Cc2ccc(F)cc2)[C@H]2c3cc(C(=O)N4CCCC4)n(CCSCCO)c3C[C@H]2CN1C(=O)c1ccccc1	nt	nt	nt	nt	-17	nt
O=C(CCc1ccccc1)Nc1nc2c(F)cc(F)cc2s1	39%	113*	45*	45%	-18	-25%
COc1ccc(CN(C)C(=O)c2ccc(NC(=O)CC3SC(N4CCCCC4)=NC3=O)cc2)c(OC)c1 (stereo not drawn)	nt	nt	nt	nt	10	0%
O=C1c2ccccc2C(=O)C1c1ccc2ccccc2n1	208%	78*	34*	?	-30	9%
CSc1nc(N)nc(SCC(=O)C23CC4CC(CC(C4)C2)C3)c1C#N	?	32	20	-6%	-33	10µM*
COC(=O)N/N=C/c1ccccc1Cl	i	21	9	78%	-75*	3%
S=C(NCCc1ccccc1)N1CCOCC1	32%	75*	40*	62%	-28	-2%
COc1ccc(CNC(=S)N/N=C(\C)c2ccc(OC)cc2)cc1	10%	64*	15	?	0	?
N/C(Cc1ccc(Cl)cc1)=N\OC(=O)C1CCCCC1	5.9µM*	69*	53*	43%	18	16%
CCCCCCC(=O)N(O)C1CC(=O)N(c2ccc(F)cc2)C1=O (stereo not drawn)	4.7µM*	8	8	9.3µM*	117	10%
Nc1cc(C(=O)c2ccccc2)ccc1N1CCOCC1	97%	117*	27*	30%	59	-29%
COc1ccc(S(=O)(=O)N2CCOCC2)cc1NC(=O)c1c(-c2ccccc2)noc1C	?	nt	nt	10µM*	-15	-25%
CCOc1ccc(NC(=O)c2c(NCc3sccc3C)sc3c2CCCCC3)cc1	nt	nt	nt	nt	-8	nt
Cn1c(SCC2CCCO2)nnc1-c1ccc([N+](=O)[O-])cc1 (stereo not drawn)	-2%	17	11	?	30	3%
COc1cccc(NC(=O)c2oc3ccccc3c2NC(=O)COc2ccccc2C)c1	nt	nt	nt	nt	24	nt
